Screens: PubChem BioAssay, National Center for Advancing Translational Sciences (NCATS)
RORg inh: qHTS for inhibitors of ROR gamma transcriptional activity | Drosophila S2 Gal4-RORgamma UAS-luciferase reporter, 20 h | Potency, µM (top dose mostly 53.6 µM), most hits filed as inhibitors | 310,000 compounds, 5.4% hits | AID 2551, 2010; also: nearly all actives have a fitted effect of over 60% in size
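Compounds are pin-transferred onto Drosophila Schneider cells expressing a copper-inducible Gal4–ROR gamma transactivation domain fusion. After 1 hr, copper sulfate is added to 700 uM final; luciferase is read 20 hr later.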
Giardia kill: Small Molecules that selectively kill Giardia lamblia: qHTS; Giardia lamblia trophozoite viability; activity change, % at 7.66 µM, hits read low; 340,000 compounds, 0.15% hits; AID 540267, 2011; in the data active = activity change below about -80%; inconclusive = between about -30% and that limit;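 also: parasites exposed to compound for two days anaerobically before the ATP read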
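Luminescence from cellular ATP indicates surviving trophozoites (100 cells/well) following 48 hrs anaerobic compound treatment at 37 deg C; signal develops 15-30 min at room temperature.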
VP16 counter: VP16 counterscreen qHTS for inhibitors of ROR gamma transcriptional activity. Drosophila S2 Gal4-VP16 UAS-luciferase, luminescence, 20 h. Potency, µM (doses to about 53.6 µM), actives largely listed as inhibitors. 310,000 compounds, 3.5% hits. AID 2546, 2010;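 also: Gal4-VP16 expression switched on by copper sulfate through the metallothionein promoter; nearly all actives have a fitted effect of over 50% in size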
ERG-DNA inh: qHTS for Small Molecule Inhibitors of the ERG Ets/DNA interaction; Potency, µM (series often up to 76.9 µM), actives largely listed as inhibitors; 370,000 compounds, 0.028% hits; Transcriptional regulator ERG (Homo sapiens), P11308; AID 624246, 2012; fluorescence polarization, His-ERG Ets domain / labelled DNA; active = well fitted inhibition curve with a large enough effect in the polarisation, with a control signal flat; inconclusive = small, poorly fitted or top-dose-only effect, or effect the other way, or a change in a side signal; inactive = no such curve, though single readings can be large or run the other way; the % refers to the polarisation;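 also: polarization taken with two DNA probes labelled with fluorescein and Texas red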
Target sequence (P11308 whole entry, looked up, the tested form may be a part): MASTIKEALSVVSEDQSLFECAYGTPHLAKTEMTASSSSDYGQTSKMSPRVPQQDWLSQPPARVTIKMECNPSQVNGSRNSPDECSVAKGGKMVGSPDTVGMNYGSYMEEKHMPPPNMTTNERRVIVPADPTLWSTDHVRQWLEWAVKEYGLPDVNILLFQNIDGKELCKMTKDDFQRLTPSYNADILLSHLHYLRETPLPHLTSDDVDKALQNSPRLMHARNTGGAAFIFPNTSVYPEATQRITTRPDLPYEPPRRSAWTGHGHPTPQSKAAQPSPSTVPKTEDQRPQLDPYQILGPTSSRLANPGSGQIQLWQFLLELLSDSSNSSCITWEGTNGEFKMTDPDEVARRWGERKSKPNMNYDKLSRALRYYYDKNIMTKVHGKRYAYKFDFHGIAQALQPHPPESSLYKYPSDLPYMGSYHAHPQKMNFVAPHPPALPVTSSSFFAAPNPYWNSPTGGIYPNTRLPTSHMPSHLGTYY
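His-tagged ERG Ets domain (1 uM in the protein solution; 300mM KCl, 50mM Tris-HCl, 1mM EDTA, 1mM DTT, pH 7.5) received compound, then a probe mix of 5 nM fluorescein-DNA and 100nM Texas-615-DNA. Fluorescence polarization was read for both dyes.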
a7 integrin act: qHTS for Activators of Integrin-Mediated Alleviation for Muscular Dystrophy. AID 624291, 2012. alpha7betagal myoblasts, beta-gal FDG fluorescence, 48 h. 350,000 compounds, 0.064% hits. Potency, µM (top dose mostly 38.3 µM), hits mostly activators; also: nearly all actives have a fitted effect of over 60% in size
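alpha7betagal+/- myoblasts (passage 13, 250/well) treated 48 h at 37C with compounds at 1:260 dilution of DMSO stock. Lysed, then beta-galactosidase activity read as FDG fluorescence (ex 480/em 540) after 30 min, with pre-read for autofluorescence.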
Of the large screens only hits and unclear results are named; the others gave an inactive call. This is one part of a sample in which hits are shown more often than they occur. Unless noted, calls follow the shape of the dose curve; as a rule, active = well fitted curve in the direction sought with a large enough effect; inconclusive = small, poorly fitted or top-dose-only effect, or another doubt; inactive = no such curve, though single readings can be large; an effect the other way counts as inactive or inconclusive.

CCN(CC)CCOc1c(Br)ccc2c1sc1nc3n(c(=O)c12)CCC3	none
S=c1[nH]nc(-c2ccc(Cl)cc2)n1Cc1ccccc1	RORg inh 1.78µM, VP16 counter 2.82µM
Cc1ccc(NC(=S)N(CCN2CCOCC2)Cc2ccccc2F)cc1Cl	RORg inh 10µM, VP16 counter inconclusive, a7 integrin act inconclusive
Cc1cc(C)c2c(c1)/C(=N/NC(=S)Nc1ccc(F)cc1)CCC2	VP16 counter 16µM
O=C(N/N=C1/CCSC1)c1cccc([N+](=O)[O-])c1	RORg inh inconclusive, VP16 counter 20µM
CCCCc1n[nH]c(=S)n1Cc1ccc(Cl)cc1	RORg inh 4µM, VP16 counter 7.1µM
S=c1cnc2ccccc2[nH]1	none
Cc1ccc(OCC(COCc2ccccc2)NC(C)C)cc1 (centres undefined)	none (no result: RORg inh, VP16 counter)
COC(=O)C[C@H]1c2cc(C(F)(F)F)ccc2S(=O)(=O)N1Cc1ccc(OC)cc1	none (no result: RORg inh, VP16 counter)
COc1ccc(-c2oc3ccccc3c(=O)c2O)cc1OC	RORg inh 6.3µM, VP16 counter inconclusive (no result: Giardia kill, ERG-DNA inh, a7 integrin act)
CC(C)(C)c1csc(NNC(=O)c2ccc(Br)cc2)n1	RORg inh 1.3µM, VP16 counter 2.8µM
COC(=O)Nc1ccc(N2CCOCC2)c(S(=O)(=O)N2CCOCC2)c1	a7 integrin act inconclusive
O=C(/C=C/Nc1cccc(O)c1)c1ccccc1	RORg inh 5µM, VP16 counter 6.3µM (no result: ERG-DNA inh)
CCCCc1ccc(NC(=O)Cn2cnc3c(oc4ccccc43)c2=O)cc1	none (no result: RORg inh, Giardia kill, VP16 counter, a7 integrin act)
Cc1ccc(F)cc1CNC(=O)c1cc(COc2ccc3ncccc3c2)on1	RORg inh inconclusive, VP16 counter 11.2µM
CCCC(=O)NC(c1ccccc1)c1ccc2cccnc2c1O (centres undefined)	RORg inh inconclusive, VP16 counter inconclusive
CC1CCCN(S(=O)(=O)c2cc3c(cc2Cl)NC(=O)CO3)C1 (centres undefined)	none (no result: RORg inh, Giardia kill, VP16 counter, a7 integrin act)
O=C(N/N=C1/C[C@@H](O)[C@@H](O)[C@@H]2[C@@H]3C(=O)N(C[C@@H]4CCCO4)C(=O)[C@H]3CC[C@H]12)OCc1ccccc1	none (no result: Giardia kill, ERG-DNA inh, a7 integrin act)
CC(C)(C)C(=O)NC(=S)Nc1sc2c(c1C#N)CCCCC2	RORg inh 7.1µM, VP16 counter 14µM
COc1cccc2cc(C(=O)NCc3ccccc3)c(=N)oc12	none
Cc1[nH]n(-c2ccccc2)c(=O)c1C(C[N+](=O)[O-])c1ccccc1Cl (centres undefined)	none
CC1(c2ccc3ccccc3c2)NC(=O)N(CC(=O)NCc2cccs2)C1=O (centres undefined)	RORg inh inconclusive
CCOc1ccc(-c2ccc(/C=C3/C(=N)N4C=CSC4=NC3=O)o2)c([N+](=O)[O-])c1	RORg inh 2.5µM, VP16 counter 3.5µM
COc1ccc2nc(NC(=O)CCNC(=O)c3ccco3)sc2c1	none (no result: RORg inh, VP16 counter)
Cc1cc(NCc2ccccc2)n2ncc(-c3ccccc3)c2n1	none
COCc1cc(CN2CCN(C)CC2)c(O)c2ncccc12	RORg inh 3.2µM, VP16 counter 5.6µM
CCN(CC(=O)NCc1cccs1)C(=O)c1ccc([N+](=O)[O-])o1	Giardia kill -91 (no result: RORg inh, VP16 counter)
N#CC1=C(N)C2=CCCC[C@H]2[C@H](c2ccc(Br)cc2)C1(C#N)C#N	RORg inh inconclusive, VP16 counter 5µM
COc1ccc(C(=O)N/N=C/c2ccc(OC)c(OS(=O)(=O)c3ccccc3)c2)cc1	none
COC(=O)c1cn[nH]c1NC(=S)Nc1ccc(Cl)c(Cl)c1	RORg inh inconclusive, VP16 counter inconclusive, ERG-DNA inh inconclusive
CN(C)/C=C/C(=O)c1ccc2noc(-c3ccc(F)cc3)c2c1	none
COc1cc(/C=N/NC(N)=S)ccc1OC(=O)c1ccc(C)cc1	RORg inh 20µM, VP16 counter inconclusive
Cc1cc(C)cc(OCC(=O)N/N=C/c2ccccn2)c1	a7 integrin act inconclusive
CC(C)(C)C(=O)[C@@H]1[C@@H]2C(=O)N(Cc3ccccc3)C(=O)[C@@H]2[C@H]2c3ccccc3C=CN12	RORg inh 11µM, VP16 counter inconclusive (no result: Giardia kill, ERG-DNA inh, a7 integrin act)
C=CCNC(=S)N/N=C/c1ccc(-c2ccc(OC)cc2)o1	RORg inh 0.56µM, VP16 counter 1.8µM
O=C(N/N=C/c1ccc([N+](=O)[O-])o1)c1sc2ccccc2c1Cl	RORg inh 2.51µM, Giardia kill -94.9, VP16 counter 3.16µM
CN(CC1CCCO1)S(=O)(=O)c1ccc(C(=O)Nc2ccccc2F)cc1 (centres undefined)	none (no result: RORg inh, VP16 counter)
CCn1c(-c2cc(-c3ccc(C)c(C)c3)nc3ccccc23)n[nH]c1=S	RORg inh 10µM (no result: Giardia kill, ERG-DNA inh, a7 integrin act)
COc1cc2c(cc1OC)CN(c1nc(CN3CCCC3)nc3sc(C)c(C)c13)CC2	RORg inh inconclusive
COc1cccc(CNc2cc(C)ccn2)c1O	none
Cc1cc(N2CCCCC2)n2nc(C)c(-c3ccccc3)c2n1	none
Cc1ccc(OCCNS(=O)(=O)c2ccc(N3CCCC3=O)cc2)cc1C	VP16 counter 12.6µM (no result: ERG-DNA inh)
C/C(=N\NC(=O)Nc1ccccc1)c1ccc2ccccc2c1	VP16 counter inconclusive
Cc1cccc(NC(=S)NNC(=O)c2ccccc2Br)c1	RORg inh 0.89µM, VP16 counter inconclusive, a7 integrin act inconclusive
CCn1c(-c2c[nH]c3ccccc23)n[nH]c1=S	RORg inh inconclusive (no result: ERG-DNA inh)
COc1cccc(/C=N/NC(=S)Nc2cccnc2)c1	RORg inh 2.5µM, VP16 counter 3.2µM
N#Cc1ccccc1/C=N/Nc1nc(-c2ccccc2)c2cc(Cl)ccc2n1	none
O=C(Cn1c(SCC(=O)Nc2ccc(F)cc2)nc2ccccc21)NCc1ccccc1Cl	none (no result: RORg inh, Giardia kill, VP16 counter, a7 integrin act)
NC(=S)N/N=C/c1ccccc1	RORg inh 16µM, VP16 counter 20µM
O=C1CC(c2ccccc2F)c2cc3c(cc2N1)CCC3 (centres undefined)	none
COC(=O)C1=C(CN2CCc3ccccc32)NC(=O)NC1c1cc(C)ccc1C (centres undefined)	none
O=C1COc2ccc(C(=O)c3ccccc3C(=O)NCc3ccccc3)cc2N1	none
CCOC(=O)Cc1ccc2sc(-c3ccccc3)nc2c1	VP16 counter inconclusive
CSc1ccccc1NC(=S)Nc1ccccc1C(F)(F)F	RORg inh inconclusive
COCCn1c(C)c(C)c(S(=O)(=O)c2ccccc2)c1N	ERG-DNA inh 35µM
CC(=O)/C(=N\Nc1ccccc1)Sc1nnc(-c2ccccc2)n1-c1ccccc1	RORg inh 10µM, VP16 counter inconclusive
Cc1csc(NC(=O)CSc2nnc(-c3ccc(S(=O)(=O)N4CCCC4)cc3)o2)n1	RORg inh 12.6µM
